ATXN2 expr inh = reduces ATXN2 reporter expression in HEK-293 cells. HEK-293 ATXN2-luciferase reporter, luminescence, 24 h. Potency, µM (doses to about 57 µM), for inactives: top-dose activity change, negative = inhibition, hits mostly inhibitors. 0.72% of 360,000 active; note: % is set by controls: 0 for no effect and ±100 for the full control effect; nearly all actives have a fitted effect of over 55% in size
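ATXN2-luciferase reporter cells (luciferase flanked by upstream and downstream ATXN2 gene portions) were treated 24 h at 37 °C with compounds at up to 57 uM. SteadyGlo luminescence gave expression; GF-AFC fluorescence gave viability.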
TGFb inhibitor = inhibitors of TGF-b signaling; Potency, µM (top dose mostly 46.1 µM), for inactives: at the top dose activity, negative = inhibition, most hits filed as inhibitors; HepG2 CAGA-GFP TGF-b/SMAD3 reporter, GFP fluorescence, 18 h; TGF-beta stimulated, 500 pg/mL final; 1.2% of 410,000 active; AID 588855; note: % is set by controls: 0 for no effect and ±100 for the full control effect; nearly all actives have a fitted effect of over 65% in size
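First, reporter cells (HEPG2 CAGA-GFP) rested 2 h at 37 degrees C. Next, compounds were pinned in and TGF-beta added to 500 pg/mL final. After 18 h, GFP was imaged per cell and summed per well.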
HepG2 tox = HepG2 cytotoxicity, counter-screen for TGF-b inhibitors. 0.76% of 410,000 active. HepG2 CAGA-GFP viability, ATP luminescence, 18 h. Potency, µM (top dose mostly 46.1 µM), inactives show at the top dose activity change, negative = cytotoxicity, usual class: cytotoxic
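CellTiter-Glo luminescence gave cytotoxicity after 18 hours at 37 degrees C. The cells were HepG2 CAGA-GFP in 1% FBS DMEM, stimulated with 500 pg/mL TGF-beta after compound addition. %Activity was normalised to no-cell wells (complete cell-killing) and DMSO (no toxicity), and curves were fitted and classified.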
KB-V1 MDR tox = kills drug-selected multidrug resistant KB-V1 cells | 3.4% of 400,000 active | Potency, µM (series often up to 46.1 µM), hits mostly cytotoxic | KB-V1 MDR cells viability, CellTiter-Glo, 72 h; note: % is set by controls: 0 for no effect and ±100 for the full control effect; nearly all actives have a fitted effect of over 60% in size
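Cytotoxicity via CellTiter-Glo luminescence after 72 h compound exposure at 37 degrees C. Cells: drug-selected KB-V1 line, DMEM phenol-red free plus 10% FBS. Compounds tested at multiple concentrations; normalized data fitted to concentration-effect curves.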
S2 tox = reduces viability in counter-screen for ATXN expression inhibitors; S2 cells (HEK-293 line with an ATXN2-luciferase reporter) viability, CellTiter-Fluor protease fluorescence, 24 h; Potency, µM (top dose mostly 56.7 µM), most hits filed as cytotoxic; 0.49% of 400,000 active; AID 651635; note: nearly all actives have a fitted effect of over 40% in size
KB-3-1 cytotox = kills parental KB-3-1 adenocarcinoma cells; KB-3-1 viability, CellTiter-Glo ATP luminescence, 72 h; Potency, µM (doses to about 46.1 µM), most hits filed as cytotoxic; 1.4% of 400,000 active; note: % is set by controls: 0 for no effect and ±100 for the full control effect; nearly all actives have a fitted effect of over 60% in size
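KB-3-1 parental drug-naive adenocarcinoma cells in DMEM/10% FBS, incubated 72 h at 37 C with pin-transferred compounds across a concentration series. Viability by CellTiter-Glo luminescence; concentration-response curves fitted after normalization.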
* hit, by the source's call; i = inactive; u = inconclusive; x = no result shown; ! = repeats disagree. Most compounds without a hit are left out; they make up all but 5.9% or so of the library. Calls come from the whole dose curve; as a rule, active = well fitted curve in the direction sought with a large enough effect; inconclusive = small, poorly fitted or top-dose-only effect, or another doubt; inactive = no such curve, though single readings can be large; an effect the other way counts as inactive or inconclusive. Potency is the fitted concentration of half-maximal effect.

SMILES	ATXN2 expr inh	TGFb inhibitor	HepG2 tox	KB-V1 MDR tox	S2 tox	KB-3-1 cytotox
OCCCn1c(-c2ccccc2)csc1=Nc1ccccc1	6%	-21%	-1%	u	u	i
CCc1ccccc1NC(=O)CN1C(=O)CCn2nc(-c3cccn3C)cc21	9%	0%	-5%	i	i	i
COc1ccc(NC(=O)c2oc3ccccc3c2NC(=O)C(C)(C)C)cc1	1%	-10%	-6%	9.2µM*	i	i
CS(=O)c1ccccc1-c1nc(-c2ccc([N+](=O)[O-])cc2)no1 (stereo not given)	18%	-13%	-33%	8.2µM*	i	u
CCN1CCN(c2ccc(S(=O)(=O)N3CCCCC3)cc2NC(=O)Cc2ccc(Cl)c(Cl)c2)CC1	-11%	16µM*	18µM*	i	i	u
Cc1ccc(-c2nn(-c3ccccc3)cc2NC(=O)c2ccccc2)cc1	11%	0%	-1%	i	u	i
O=C(COc1ccc(-n2ccnc2)cc1)Nc1cccc(Cl)c1	-23%	0%	-25%	5.8µM*	u	u
CC(CCc1ccc(O)cc1)NC(c1ccccc1)c1ccc(Cl)cc1 (stereo not given)	u	u	11µM*	i	u	i
N#C/C(=C\C=C\c1ccccc1)C(=O)Nc1ccccc1	-9%	u	-8%	i	i	i
O=C(NCc1ccccc1)C1=C[C@@H](c2csc3ccccc23)C[C@@H](OCCCCO)O1	5.6µM*	u	-15%	u	u	5.8µM*
Cc1oc2ncn(C)c(=O)c2c1C(=O)N1CCN(c2cccc(C(F)(F)F)c2)CC1	0%	2%	8%	i	i	i
Cc1cc(Br)cn2c(Cc3cccc(F)c3)c(-c3ccc(F)cc3)nc12	2%	x	x	i	i	16µM*
COc1ccc(OC)c(CNC(=O)CN(c2ccc(C)cc2)S(=O)(=O)N(C)C)c1	1%	-7%	2%	i	u	i
COc1ccc(-c2cc(C(=O)Nc3cccnc3)c3ccccc3n2)cc1OC	8%	5%	-63%	9.2µM*	i	u
Cc1cccc(NC(=O)CN(C)S(=O)(=O)c2ccc(Br)cc2)n1	-11%	-7%	2%	i	i	i
O=S(=O)(c1cccc(-c2csc(-c3ccccc3)n2)c1)N1CCOCC1	1%	-16%	3%	i	i	i
COc1cc(OC)cc(C(=O)N2CCN(Cc3ccccc3C(F)(F)F)CC2)c1	2%	24%	-20%	15µM*	i	i
COc1ccc(/C=N/NC(=O)Cn2cnc3ccccc3c2=O)cc1	-3%	13%	8%	3.3µM*	i	i
Cc1csc(Sc2nc3c(c(=O)[nH]c(=O)n3C)n2Cc2ccccc2Cl)n1	7%	3%	3%	u	i	i
Cc1c(C(=O)NCc2ccccn2)sc2nc(-c3ccc(F)cc3)cn12	x	-23%	-2%	i	x	u
COCCn1c(C)cc(C2=NNC(=NC3CC3)SC2)c1C	0.21µM*	8%	10µM*	u	u	i
CC(Sc1nnnn1-c1ccccc1)C(=O)NC1CCCC1 (stereo not given)	3%	-24%	-31%	13µM*	i	i
CCOc1ccccc1-n1nnc(S(=O)(=O)c2ccc(C)cc2)c1N	-2%	-15%	-22%	u	i	i
CC12CCC(=O)C=C1CCC1C2CCC2(C)C(c3csc(N)n3)CCC12 (stereo not given)	u	13µM*	8%	21µM*	u	u
CCOC(=O)c1cccc(NC(=O)CSc2nnc(COc3ccccc3)n2CC)c1	-2%	-22%	-36%	12µM*	i	i
SMILES	ATXN2 expr inh	TGFb inhibitor	HepG2 tox	KB-V1 MDR tox	S2 tox	KB-3-1 cytotox
CCN(CC)CCn1c2ccccc2c2cnc(N)c(C#N)c21	14µM*	-12%	-6%	u	i	23µM*
COc1ccc(-c2nn(C)c3sc(C(=O)Nc4cccc(F)c4)cc23)cc1OC	u	-3%	-55%	u	i	i
COc1ccc(CNCC(O)(c2ccc(Cl)cc2)c2ccc(Cl)cc2)cc1OC	u	u	22µM*	7.3µM*	u	i
COC(=O)/C(=C\c1ccc(O)cc1)c1nc2ccccc2[nH]1	x	1%	-3%	i	i	i
Cc1cccc(-n2ncc3c(Nc4c(C)n(C)n(-c5ccccc5)c4=O)ncnc32)c1	2%	-18%	-9%	21µM*	i	i
O=C1c2ccc(Oc3cccc([N+](=O)[O-])c3)cc2C(=O)N1c1ccccn1	x	7%	2%	i	i	i
S=C(NCc1ccccc1)NC1CCCCC1	-19%	-24%	-27%	i	i	i
Cc1cc(NC(=O)c2ccccc2NS(=O)(=O)c2c(C)c(C)cc(C)c2C)no1	-2%	u	-21%	i	i	i
O=C1[C@H](Cc2ccccc2)NCCCC[C@@H](c2ccc(Cl)cc2)N1Cc1ccccc1	u	u	-68%	23µM*!	u	u
O=C(NCc1ccccc1)Nc1nnc(-c2ccncc2)s1	x	x	x	i	x	i
NC(=O)C1CCN(CC(=O)Nc2ccc3c(c2)OCCO3)CC1	6%	0%	-5%	i	i	i
CCCCNC(=O)C(CC)n1c(SCc2cccc(F)c2)nc2ccncc21 (stereo not given)	x	-2%	0%	i	x	i
O=C(Nc1nc(-c2ccc(Br)cc2)ns1)c1ccc(F)cc1	x	-22%	-16%	x	x	x
O=C(Nc1ccc(Oc2cccnc2)cc1)C1CCN(Cc2cc(Cl)ccc2O)CC1	x	13µM*	-54%	u	u	16µM*
CCS(=O)(=O)Nc1ccc(C2=NN(C(=S)Nc3ccccc3)C(c3ccco3)C2)cc1 (stereo not given)	23%	-2%	-4%	13µM*	u	i
Clc1ccccc1-c1nnc2sc(-c3ccccn3)nn12	4%	7%	-17%	i	i	i
